According to PubChem BioAssay (EPA / NIEHS):
Where “and” joins values, the source holds several entries; their conditions need not be identical. Identical values can stand only once. Some compounds were tested as several samples or in several runs, with calls that do not always agree. Calls of active or inactive are those of the source. Rule for the calls: active = hit-call score of the fitted dose curve at least 0.9, where 1 is the maximum; inactive = score below 0.9.

Legend:
Conditions in all cases: primary human HUVEC with PBMC; actives raise or lower the signal
[1] = read-out: Interleukin-1 alpha (IL1a), IL1A (gene 3552); experiment: BSK_LPS_IL1a: BioMAP Diversity Plus: LPS Assay for Interleukin-1 alpha (IL1a) Biomarker Activity (AID 2283080)
Method in brief: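 HUVEC/PBMC co-culture, LPS system; 24 h after dosing; IL-1a by ELISA; gain or loss of signal fitted bidirectionally vs DMSO baseline.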

[2] = read-out: Monocyte Chemoattractant Protein-1 (MCP1), CCL2 (gene 6347); experiment: BSK_LPS_MCP1: BioMAP Diversity Plus: LPS Assay for Monocyte Chemoattractant Protein-1 (MCP1) Biomarker Activity (AID 2283081);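 for AC50: secreted MCP-1 protein quantified by ELISA in culture supernatant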
Method in brief: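 ELISA read-out of MCP-1 after 24 h chemical dosing of a human umbilical vein endothelial cell/peripheral blood mononuclear cell co-culture stimulated with LPS. Gain or loss of signal fitted relative to DMSO controls.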

[3] = BSK_LPS_PGE2: BioMAP Diversity Plus: LPS Assay for Prostaglandin E2 (PGE2) Biomarker Activity (AID 2283082);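 for AC50: secreted prostaglandin E2 measured by ELISA in LPS-stimulated co-culture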
Method in brief: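 PGE2 release measured by ELISA in an LPS-activated co-culture of human umbilical vein endothelial cells and peripheral blood mononuclear cells, read at 24 h post-dosing. DMSO served as baseline for bidirectional curve fitting.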

[4] = read-out: Macrophage colony-stimulating factor (MCSF), CSF1 (gene 1435); experiment: BSK_LPS_MCSF: BioMAP Diversity Plus: LPS Assay for Macrophage colony-stimulating factor (MCSF) Biomarker Activity (AID 2283083)
Method in brief: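 HUVEC + PBMC co-culture (human primary), 24 h post-dose; M-CSF by ELISA; gain/loss of signal fitted bidirectionally vs DMSO baseline.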

[5] = read-out: Tissue Factor, F3 (gene 2152); experiment: BSK_LPS_TissueFactor: BioMAP Diversity Plus: LPS Assay for Tissue Factor Biomarker Activity (AID 2283084)
Method in brief: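 HUVEC/PBMC co-culture, LPS-activated; CD142 ELISA read 24 h post-dose; bidirectional curve fit vs DMSO negative control.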

[6] = read-out: Tumor necrosis factor (Homo sapiens) (UniProt P01375); experiment: BSK_LPS_TNFa: BioMAP Diversity Plus: LPS Assay for Tumour Necrosis Factor alpha (TNFa) Biomarker Activity (AID 2283085);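 for AC50: TNFa protein level quantified by ELISA in the co-culture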
Method in brief: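 TNFa was quantified by ELISA in LPS-activated co-cultures of human endothelial cells and PBMC, 24 h post-dosing. Both increases and decreases versus DMSO were fitted.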

[7] = read-out: Vascular cell adhesion molecule 1 (VCAM1), VCAM1 (gene 7412); experiment: BSK_LPS_VCAM1: BioMAP Diversity Plus: LPS Assay for Vascular cell adhesion molecule 1 (VCAM1) Biomarker Activity (AID 2283086)
Method in brief: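 VCAM-1 quantified by ELISA in an LPS-activated co-culture of human endothelial cells and peripheral blood mononuclear cells, read 24 h post-treatment. Fitted in both directions versus DMSO; parallel SRB staining flags overt cytotoxicity.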

CD38, CD38 (gene 952) = experiment: BSK_SAg_CD38: BioMAP Diversity Plus: SAg Assay for CD38 Biomarker Activity (AID 2283087)
Method in brief: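 CD38 quantified by ELISA (fluorescence) in a superantigen-activated endothelial cell–PBMC co-culture at 24 h post-dose. Activity fitted in both directions relative to DMSO; parallel SRB and Alamar Blue cytotoxicity read-outs.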

CD40, CD40 (gene 958) = experiment: BSK_SAg_CD40: BioMAP Diversity Plus: SAg Assay for CD40 Biomarker Activity (AID 2283088)
Method in brief: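 HUVEC/PBMC co-culture, 24 h post-dose; CD40 by ELISA, fluorescence intensity; bidirectional fit vs DMSO negative control.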

CD69, CD69 (gene 969) = experiment: BSK_SAg_CD69: BioMAP Diversity Plus: SAg Assay for CD69 Biomarker Activity (AID 2283089);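 for AC50: cell surface CD69 protein quantified by ELISA with fluorescence detection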
Method in brief: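 HUVEC co-cultured with PBMC were dosed with chemical, and CD69 was measured by ELISA with fluorescence read-out 24 h later. Bidirectional curve fitting used DMSO as negative control and activity baseline.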

Measured: AC50

Tumor necrosis factor (Homo sapiens), sequence (P01375 whole entry, looked up): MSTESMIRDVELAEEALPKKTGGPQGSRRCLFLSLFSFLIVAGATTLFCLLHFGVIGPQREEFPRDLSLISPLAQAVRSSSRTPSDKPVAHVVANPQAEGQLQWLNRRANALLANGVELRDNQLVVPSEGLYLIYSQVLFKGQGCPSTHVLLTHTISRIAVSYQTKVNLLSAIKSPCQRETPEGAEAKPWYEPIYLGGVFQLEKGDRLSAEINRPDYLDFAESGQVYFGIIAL

COC(=O)c1ccccc1C(=O)OC
inactive: all assays above

C=CC1(C)OC(=O)N(c2cc(Cl)cc(Cl)c2)C1=O (stereo not drawn)
not listed: [4]
inactive: all other assays above

CCc1nn(C)c(C(=O)NCc2ccc(C(C)(C)C)cc2)c1Cl
active: [1] 33 µM | [2] 29.4 µM | [3] 3.97 µM | [6] 20.8 µM | [7] 19.4 µM | CD38, CD38 (gene 952) 15.8 µM | CD40, CD40 (gene 958) 7.68 µM | CD69, CD69 (gene 969) 3.99 µM

O=C(Nc1ccccc1)Nc1ccnc(Cl)c1
active: [2] 9.85 µM | [3] 6.08 µM | [6] 31.1 µM | CD69, CD69 (gene 969) 20 µM
not listed: [4]
inactive: all other assays above

COC(=O)C(C)Oc1ccc(Oc2ccc(Cl)cc2Cl)cc1 (stereo not drawn)
active: [2] 28.9 µM | [3] 11.4 µM and 12 µM and 23.5 µM | CD38, CD38 (gene 952) 10.9 µM | CD40, CD40 (gene 958) 13.6 µM
inactive: [1] | [2] | [5] | [6] | [7] | CD38, CD38 (gene 952) | CD40, CD40 (gene 958) | CD69, CD69 (gene 969)

O=C(O)c1nc(Cl)ccc1Cl
not listed: [5]
inactive: all other assays above

Cc1ccc(-c2c(Cl)nc(C#N)n2S(=O)(=O)N(C)C)cc1
inactive: [1] | [5] | [6]
active: [2] 29.6 µM | [3] 30 µM | [7] 34 µM | CD38, CD38 (gene 952) 22.5 µM | CD40, CD40 (gene 958) 20 µM | CD69, CD69 (gene 969) 13.9 µM

COc1nc(C)nc(NC(=O)NS(=O)(=O)c2ccccc2CCC(F)(F)F)n1
inactive: all assays above

CCCCNC(=O)n1c(NC(=O)OC)nc2ccccc21
active: [7] 22.6 µM
not listed: [5]
inactive: all other assays above

CCCCOC(=O)c1ccccc1C(=O)OCCCC
inactive: [1] | [2] | [3] | [6] | [7] | CD38, CD38 (gene 952) | CD40, CD40 (gene 958) | CD69, CD69 (gene 969)
active: CD40, CD40 (gene 958) 15.4 µM

COP(N)(=O)SC (stereo not drawn)
active: [3] 20 µM
inactive: all other assays above

CCNc1nc(Cl)nc(NCC)n1
active: [6] 8.37 µM
not listed: [4]
inactive: all other assays above

COc1ccc(C(c2ccc(OC)cc2)C(Cl)(Cl)Cl)cc1
inactive: [3]
active: [1] 32.5 µM | [2] 29.7 µM | [4] 20 µM | [6] 12.2 µM | [7] 20 µM | CD38, CD38 (gene 952) 14.9 µM | CD40, CD40 (gene 958) 15.3 µM | CD69, CD69 (gene 969) 25.4 µM

CS/C(C)=N/OC(=O)N(C)SN(C)C(=O)O/N=C(\C)SC
inactive: [3]
active: [1] 15.6 µM | [2] 29.9 µM | [6] 16.2 µM | [7] 24.3 µM | CD38, CD38 (gene 952) 26.4 µM | CD40, CD40 (gene 958) 28.3 µM | CD69, CD69 (gene 969) 31.7 µM

CN(C)C(=S)SSC(=S)N(C)C
active: [1] 16.1 µM | [2] 27.1 µM | [3] 4.51 µM | [4] 14.8 µM | [6] 13.8 µM | [7] 24.6 µM | CD38, CD38 (gene 952) 26.8 µM | CD40, CD40 (gene 958) 28 µM | CD69, CD69 (gene 969) 28.3 µM

CC(C)(C)c1ccc(CSc2cnn(C(C)(C)C)c(=O)c2Cl)cc1
active: [1] 20 µM | [2] 5.45 µM | [7] 15.8 µM | CD38, CD38 (gene 952) 2.4 µM | CD40, CD40 (gene 958) 4.43 µM | CD69, CD69 (gene 969) 1.43 µM
inactive: [3] | [5] | [6]

C=CCC1=C(C)C(OC(=O)C2C(C=C(C)C)C2(C)C)CC1=O (stereo not drawn)
inactive: [3]
active: [1] 34.3 µM [middle of 4 runs] | [2] 35.7 µM [middle of 4 runs] | [3] 33.7 µM and 5.54 µM | [6] 34.3 µM [middle of 4 runs] | [7] 31 µM [middle of 4 runs] | CD38, CD38 (gene 952) 30.5 µM and 34.3 µM and 31.6 µM | CD40, CD40 (gene 958) 31.7 µM [middle of 4 runs] | CD69, CD69 (gene 969) 30.1 µM [middle of 4 runs]

COC(=O)C=C(C)OP(=O)(OC)OC
active: [3] 0.37 µM
not listed: [5]
inactive: all other assays above

Fc1ccc(Oc2ccnc3cc(Cl)cc(Cl)c23)cc1
active: [1] 14.6 µM | [2] 29.5 µM | [3] 8.77 µM | [4] 18.7 µM | [6] 20 µM | [7] 23.2 µM | CD38, CD38 (gene 952) 25.1 µM | CD69, CD69 (gene 969) 14.9 µM

C#CCOS(=O)OC1CCCCC1Oc1ccc(C(C)(C)C)cc1 (stereo not drawn)
inactive: [3] | [6]
active: [1] 16.4 µM | [2] 20 µM | [5] 32.6 µM | [7] 10.1 µM | CD38, CD38 (gene 952) 5.43 µM | CD40, CD40 (gene 958) 7.36 µM | CD69, CD69 (gene 969) 5.11 µM

O=C(O)COc1nc(Cl)c(Cl)cc1Cl
active: [6] 27.8 µM
inactive: all other assays above

Cc1cc(Cl)ccc1OCC(=O)O
not listed: [4]
inactive: all other assays above

CCCCNC(=O)OCC#CI
active: [1] 23.2 µM and 13 µM | [2] 30.9 µM and 16.6 µM | [3] 36 µM | [5] 15.6 µM and 13.7 µM | [6] 13.2 µM and 12.3 µM | [7] 24.9 µM and 27.1 µM | CD38, CD38 (gene 952) 21.4 µM and 17.4 µM | CD40, CD40 (gene 958) 18.7 µM and 22.5 µM | CD69, CD69 (gene 969) 21.9 µM and 15.5 µM
inactive: [3]

CC1=C(C(=O)Nc2ccccc2)SCCO1
active: [3] 8.8 µM
not listed: [4]
inactive: all other assays above

CO/C=C(/C(=O)OC)c1ccccc1Oc1cc(Oc2ccccc2C#N)ncn1
active: [2] 27.1 µM [middle of 4 runs] | [3] 9.64 µM | [4] 24.5 µM [middle of 4 runs] | [6] 15.5 µM | [7] 11 µM and 8.26 µM and 19.7 µM | CD38, CD38 (gene 952) 20 µM [middle of 4 runs] | CD40, CD40 (gene 958) 20.6 µM [middle of 4 runs] | CD69, CD69 (gene 969) 12.3 µM [middle of 4 runs]
inactive: [1] | [3] | [6] | [7]
